Measurements published in PubChem BioAssay AID628 (Vanderbilt High Throughput Screening Facility, 2007).
In all, about 64,000 compounds went through this assay and about 2,200 (3.4%) were called active.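 Rule for the calls: active = calcium fluorescence response, raw or row-and-column corrected B-score, differing from the plate sample mean either way at a set confidence level, mostly lower; inactive = the rest.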 Many of the other results were omitted from the sample, so actives are more common in it than they were.

What follows are compounds tested against Muscarinic acetylcholine receptor M1 (Rattus norvegicus) (UniProt P08482) (assay: antagonists of rat M1 muscarinic receptor (AID 628)). Details: CHO-M1 cells, Fluo-4 calcium, ACh EC80 antagonist mode; at 10 µM; hits give low values.
Sequence of Muscarinic acetylcholine receptor M1 (Rattus norvegicus) (P08482 whole entry, looked up): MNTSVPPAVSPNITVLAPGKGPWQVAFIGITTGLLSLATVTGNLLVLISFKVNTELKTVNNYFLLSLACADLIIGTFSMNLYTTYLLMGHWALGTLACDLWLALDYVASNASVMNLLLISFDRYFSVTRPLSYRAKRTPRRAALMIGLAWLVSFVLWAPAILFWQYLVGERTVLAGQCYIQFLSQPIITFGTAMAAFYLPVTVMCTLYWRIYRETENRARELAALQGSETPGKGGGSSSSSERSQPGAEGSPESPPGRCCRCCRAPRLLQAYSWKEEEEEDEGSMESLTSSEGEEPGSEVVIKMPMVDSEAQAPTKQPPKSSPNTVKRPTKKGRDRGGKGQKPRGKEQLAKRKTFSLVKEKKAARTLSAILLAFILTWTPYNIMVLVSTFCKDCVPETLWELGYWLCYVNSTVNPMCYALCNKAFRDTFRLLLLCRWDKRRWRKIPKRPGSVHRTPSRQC
COC(=O)C1=C(C)Nc2ncnn2C1c1ccco1 (stereo unspecified) was tested, and the B-score was 0.342 (inactive). For Cc1nc(SCC(=O)Nc2cc(C)on2)c2c3c(sc2n1)CCCC3, the B-score was -0.235 (inactive). N#CNC1=NCN(CCc2ccccc2)CN1 was tested, and the B-score was -0.391 (inactive). With CCCCNc1nc2c(c(=O)n(C)c(=O)n2C)n1Cc1cccc(OC)c1 the B-score was -0.0697 (inactive). For CC1CCC(NS(=O)(=O)c2ccc3c(c2)n(C)c(=O)c(=O)n3C)CC1 (stereo unspecified), the B-score was -0.853 (inactive). With O=S(=O)(CCc1nc2ccccc2o1)c1ccc(Cl)cc1 the B-score was -2.24 (active). In the case of CC(C)(C)n1nnnc1C(c1cccs1)N(Cc1cccnc1)CC1CCCO1 (stereo unspecified), the B-score is reported as -5.58 (active). For CCOc1ccccc1NC(=O)C1CCC(CNc2c(N3CCOCC3)c(=O)c2=O)CC1 (stereo unspecified), the B-score was 0.744 (inactive). With CCn1cc(NC(=O)Nc2ccc(OC)c(OC)c2)c(C(N)=O)n1 the B-score was -0.416 (inactive). O=C(NCCCN1CCCCCC1)C1CC(=O)N(C2CCCC2)C1 (stereo unspecified) was tested, and the B-score was -2.1 (active). O=C(NCCC1=CCCCC1)C1CCN(Cc2cnn(-c3ccccc3)c2-n2cccc2)CC1 was tested, and the B-score was -1.39 (inactive). Cc1cccc(NC(=O)CSc2nnc(NC(=O)CN3CCOCC3)s2)c1 was tested, and the B-score was -0.445 (inactive). For COc1ccccc1OCCOc1ccc(/C=N/n2cnnc2)cc1, the B-score was -2.39 (active). CCOC(=O)c1c(NC(=O)CSc2nnc(CN3CCOCC3)n2C)sc2c1CCCC2 was tested, and the B-score was -2.5 (active). C=CCOC(=O)C1=C(C)OC(N)=C(C#N)C1c1ccc(F)cc1 (stereo unspecified) was tested, and the B-score was 0.263 (inactive). For Cc1ccc(-n2nc3c(c2NC(=O)CCC2CCCCC2)CS(=O)C3)cc1 (stereo unspecified), the B-score was 0.299 (inactive). In the case of CCOC(=O)c1cccc(NC(=O)C2CCCN(S(=O)(=O)c3cnc[nH]3)C2)c1 (stereo unspecified), the B-score is reported as 0.994 (inactive). CCOC(=O)Cn1c(SC)nc2sc3c(c2c1=O)CC(C)(C)OC3 was tested, and the B-score was -0.00652 (inactive). CCCc1[nH]nc2c1C(c1ccc(OC)c(Cn3nc(C)c(Br)c3C)c1)C(C#N)=C(N)O2 (stereo unspecified) was tested, and the B-score was -0.527 (inactive). With CC(=C1C(=O)c2ccccc2C1=O)N1CCN(c2ccccn2)CC1 the B-score was 0.0748 (inactive). In the case of Cc1nc(NCCN)c(C#N)c2c1COC(C)(C)C2, the B-score is reported as 0.614 (inactive). CC[C@]1(O)C[C@@H]2CN(CCc3c([nH]c4ccccc34)[C@@](C(=O)OC)(c3cc4c(cc3OC)N(C)[C@H]3[C@@](O)(C(=O)OC)[C@H](OC(C)=O)[C@]5(CC)C=CCN6CC[C@]43[C@@H]65)C2)C1 was tested, and the B-score was -0.431 (inactive). In the case of c1ccc(-n2ncc(-c3nn[nH]n3)n2)cc1, the B-score is reported as 2.54 (inactive). O=C(Nc1nnc(-c2ccc(Cl)cc2)o1)c1ccccc1Br was tested, and the B-score was 0.257 (inactive). With COc1cccc(-c2nnc(N(C)C(=O)c3ccno3)s2)c1 the B-score was 0.344 (inactive). For CCC(C)(C)n1nnnc1C(c1cccs1)N1CCN(Cc2ccccc2)CC1 (stereo unspecified), the B-score was 0.103 (inactive). In the case of Cn1c(C(=O)NCCCN2CCN(c3cccc(Cl)c3)CC2)cc2c(=O)n(C)c3ccccc3c21, the B-score is reported as -1.91 (inactive). O=C(CSc1nnnn1-c1ccc2c(c1)CCC2)Nc1ccc2c(c1)OCCO2 was tested, and the B-score was -1.02 (inactive). In the case of COc1cc(C2C(C(=O)Nc3ccccc3OC)=C(C)Nc3ncnn32)ccc1O (stereo unspecified), the B-score is reported as -0.653 (inactive). With CCCc1[nH]nc2c1C(c1c(C)nn(-c3ccccc3)c1Cl)C(C#N)=C(N)O2 (stereo unspecified) the B-score was -0.557 (inactive). With Cc1ccc(C)n1-c1ccncc1 the B-score was -0.0105 (inactive). With C1=C(N2CCOCC2)/C(=C/c2nc3ccccc3[nH]2)CC1 the B-score was 0.998 (inactive). COc1ccc(C(=O)N(CCN2CCOCC2)CC(=O)NC2CCCC2)cc1OC was tested, and the B-score was -1.81 (inactive). In the case of CCc1ccccc1NC(=O)CSc1nnc([C@@H](NC(=O)OC(C)(C)C)C(C)CC)o1 (stereo partly specified), the B-score is reported as -0.00145 (inactive). Fc1ccc2[nH]c3c(N4CCSCC4)ncnc3c2c1 was tested, and the B-score was -2.69 (active). For COc1cc2cc(CN(CCN3CCCC3)C(=O)Nc3ccccc3Cl)c(=O)[nH]c2cc1OC, the B-score was -0.424 (inactive). In the case of CCOC(=O)Cc1csc(NC(=O)CSc2nc(C)cc(=O)[nH]2)n1, the B-score is reported as -0.287 (inactive). In the case of COc1cc(OC)c(NC(=O)c2ccc(Br)o2)cc1Cl, the B-score is reported as 0.263 (inactive). In the case of CCn1c(Cc2ccccc2)nnc1SCC(=O)Nc1ccccc1, the B-score is reported as -0.642 (inactive). In the case of COc1ccc(-c2nnn(Cc3nc(N)nc(N4CCCCC4)n3)n2)cc1, the B-score is reported as -1.19 (active). For CSCCC(NC(N)=O)C(=O)N(C)CC(=O)Nc1ccc(C)cc1 (stereo unspecified), the B-score was -0.414 (inactive). In the case of Cn1cc(S(=O)(=O)N2CCC(Cc3ccccc3)CC2)c(=O)n(C)c1=O, the B-score is reported as 1.21 (inactive). With Cc1ccc(NC(=O)C2CC(c3ccc(F)cc3)=NO2)cc1 (stereo unspecified) the B-score was 0.326 (inactive). Cc1cccc(C)c1NC(=O)CCCSc1nnc(-c2ccco2)n1-c1ccccc1 was tested, and the B-score was 0.509 (inactive). For O=C1NC(Nc2nc3ccccc3s2)(C(F)(F)F)C(=O)N1C1CCCCC1 (stereo unspecified), the B-score was -3.66 (active). With COC(=O)COc1ccc2oc(=O)cc(C)c2c1 the B-score was 0.286 (inactive). Cc1ccc(C(C(=O)NC2CCCC2)N(Cc2ccco2)C(=O)CCC(=O)Nc2ccccn2)cc1 (stereo unspecified) was tested, and the B-score was -0.0611 (inactive). With CC1CN(Cc2nc3c(c(=O)n(C)c(=O)n3C)n2Cc2cccc(Cl)c2)CC(C)O1 (stereo unspecified) the B-score was 1.23 (inactive). With Cc1c(C(=O)N2CCOCC2)[nH]c2ccc(OCc3ccccc3)cc12 the B-score was -2.27 (inactive). CCCc1[nH]nc2c1C(c1ccc(Br)s1)C(C#N)=C(N)O2 (stereo unspecified) was tested, and the B-score was 0.255 (inactive). In the case of Brc1ccc(Nc2c3c(nc4ncnn24)CCC3)cc1, the B-score is reported as 0.669 (inactive). With CCOc1ccc(C(=O)Nc2ccncc2)cc1 the B-score was 0.109 (inactive). With COc1ccc(-c2noc(CN(C)S(=O)(=O)c3ccc(C)cc3)n2)cc1 the B-score was -3.11 (active). For O=C(C(NS(=O)(=O)c1cccc2nsnc12)c1ccccc1)N1CCN(c2ccccn2)CC1 (stereo unspecified), the B-score was -4.43 (active). With Cc1ccc(S(=O)(=O)Nc2ccc3ncccc3c2)cc1 the B-score was -3.27 (active). For COC(=O)c1sc(=S)n(-c2ccccc2)c1N, the B-score was 0.339 (inactive). With CCn1c(=N)c(C(=O)NCCCOC)cc2c(=O)n3cccc(C)c3nc21 the B-score was -0.808 (inactive). For Cn1c(=O)c(=O)n(C)c2cc(S(=O)(=O)NCCc3ccccc3)ccc21, the B-score was 0.991 (inactive). With COCCNc1nc(-n2nc(C)cc2C)nc2sc3c(c12)CCCC3 the B-score was -0.584 (inactive). In the case of N=c1c2c3c(sc2ncn1N)CCCCC3, the B-score is reported as 1.08 (inactive). In the case of CCCOc1ccc2c3c(c(=O)oc2c1OCCC)CCC3, the B-score is reported as -0.182 (inactive). For CC(=O)N1CCN(C(=O)Nc2cccc(C(F)(F)F)c2)CC1, the B-score was -0.154 (inactive). In the case of O=C(NCCc1ccc2c(c1)OCCO2)c1cc2ccccc2o1, the B-score is reported as -3.3 (active). CC(C)(C)c1cc(CN2CCN(CCC#N)CC2)cc(C(C)(C)C)c1O was tested, and the B-score was -3.57 (active). In the case of CSc1nnc2c(n1)OC(c1cn(C)c3ccccc13)N(C(C)=O)c1ccccc1-2 (stereo unspecified), the B-score is reported as -0.0695 (inactive). For CCCCN=C(N)/C(C(=O)OCC)=C(\O)c1ccc(OC)cc1, the B-score was 0.0185 (inactive). For Cc1ccc(Nc2nc(CSc3nnnn3-c3ccccc3)cc(=O)[nH]2)cc1, the B-score was -0.208 (inactive). For CCCCOC(=O)Nc1nccs1, the B-score was 0.0324 (inactive). O=C(CC(Cc1ccccc1)C(=O)O)NCCc1ccc2c(c1)OCO2 (stereo unspecified) was tested, and the B-score was -0.392 (inactive). With CCOC(=O)c1c(-c2ccc(C)cc2C)csc1NC(=O)CSc1nnnn1C the B-score was -1.47 (active). With CCCCCn1c(SCCC(C)C)nc2c1c(=O)[nH]c(=O)n2C the B-score was -0.348 (inactive). With C=C(C)Cn1c(N2CCN(CC)CC2)nc2c1c(=O)[nH]c(=O)n2C the B-score was 0.423 (inactive). With OC1CN=C2Sc3ccccc3N2C1 (stereo unspecified) the B-score was -0.000781 (inactive). For O=C(O)c1ccc(-n2cccc2)cc1O, the B-score was -0.249 (inactive). In the case of O=C1CC(Cc2ccccc2)C(=O)N1c1ccc(Cl)cn1 (stereo unspecified), the B-score is reported as -0.406 (inactive). With CCOC(=O)CSc1nnc(NC(=O)c2cccc(S(=O)(=O)N3CCCC3)c2)s1 the B-score was 0.563 (inactive). Cc1cc(C)c(C#N)c(SCc2[nH]nc3c2C(c2ccccc2)C(C#N)=C(N)O3)n1 (stereo unspecified) was tested, and the B-score was 0.363 (inactive). C=CCOc1ccc(/C=N/n2cncn2)cc1OC was tested, and the B-score was 0.195 (inactive). For O=C(c1ccc(S(=O)(=O)N2CCOCC2)cc1)N1CCN(c2ccccc2)CC1, the B-score was -2.93 (active). For Cc1ccc(N2CCN(S(=O)(=O)c3ccc(F)cc3)CC2)c(C)c1, the B-score was 1.98 (active). For Cc1cc(C(=O)COC(=O)c2cccs2)c(C)n1-c1c(C)n(C)n(-c2ccccc2)c1=O, the B-score was -1.28 (inactive). With CCCCC(CCC(=O)Nc1ccc(C(=O)OCC)cc1)C(=O)O (stereo unspecified) the B-score was 0.867 (inactive). In the case of Cc1ccc2oc(=O)c3cnn(CC(=O)N4CCN(c5ccccn5)CC4)c3c2c1, the B-score is reported as 0.00225 (inactive). For O=C(CSc1nnnn1C1CCCC1)Nc1ccc2c(c1)OCCO2, the B-score was -1.53 (inactive). In the case of O=C(CCCN1C(=O)CSc2ncccc21)N1CCN(c2cccc(C(F)(F)F)c2)CC1, the B-score is reported as -3.46 (active). In the case of COC(=O)NC1(C(F)(F)F)NC(=O)N(C2CCCCC2)C1=O (stereo unspecified), the B-score is reported as -0.0429 (inactive). For O=c1c2c(nc3n1CCCCC3)sc1c(O)cccc12, the B-score was -0.992 (inactive). CC1=Nn2c(nnc2-c2ccccc2)SC1 was tested, and the B-score was -3.94 (active). With CCCCOc1ccc(C(C)(O)CCN2CCOCC2)cc1 (stereo unspecified) the B-score was -1.77 (active). In the case of COC(CCN(C)C)(c1ccccc1)c1ccccc1, the B-score is reported as -11.2 (active). With O=C(O)c1ccc(NS(=O)(=O)c2cccc3nsnc23)cc1 the B-score was 1.18 (inactive). In the case of N#Cc1ccc(OCCN2C(=O)NC3(CCSC3)C2=O)cc1 (stereo unspecified), the B-score is reported as 0.213 (inactive). For COCc1[nH]nc2c1C(C1C=CCCC1)C(C#N)=C(N)O2 (stereo unspecified), the B-score was 0.327 (inactive). With CCOC(=O)C(C(=O)OCC)C(C#N)c1ccccc1 (stereo unspecified) the B-score was 0.000361 (inactive). With Cc1cc(NC(=O)CSCc2nc(-c3cccc(Cl)c3)oc2C)no1 the B-score was 0.32 (inactive). In the case of Cc1c(CN2CCC(C)CC2)c(=O)n(-c2ccccc2)n1C, the B-score is reported as 0.549 (inactive).
